Bioassay records from PubChem BioAssay.
The list is not random: actives were taken first. Their share in the collection is about 9.2%.
ELG1 repair inh = qHTS screen for small molecules that inhibit ELG1-dependent DNA repair in human embryonic kidney (HEK293T) cells expressing luciferase-tagged ELG1 | HEK293T ELG1-luciferase reporter, luminescence, 16 h; DNA damage induced by 5-fluorouridine | Potency, µM (highest dose often 46.1 µM), for inactives: top-dose activity change, negative = inhibition, hits mostly inhibitors | 2.3% of 330,000 active | AID 504467, 2011; also: % is scaled to controls: 0 for no effect and ±100 for the full control effect; nearly all actives have a fitted effect of over 55% in size
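Reporter activity after DNA damage by 5-fluorouridine is monitored. Compound-treated cells incubate 16 hr at 37 °C, then ONE-Glo is added for 30 min before luminescence reading.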
ELG1 genotoxic = qHTS screen for small molecules that induce genotoxicity in human embryonic kidney (HEK293T) cells expressing luciferase-tagged ELG1; HEK293T ELG1-luciferase reporter, luminescence, 16 h; Potency, µM (highest dose often 46 µM), without a hit: at the highest dose activity change, positive = activation, most hits filed as activators; 1.3% of 330,000 active; AID 504466, 2011; also: % of control where 0% means no effect; nearly all actives have a fitted effect of over 60% in size
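Step 1: seed 2,000 HEK293T ELG1-luciferase cells per well. Step 2: add compound or DMSO, incubate 16 hr at 37 °C. Step 3: ONE-Glo, 30 min at room temperature, read luminescence.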
FLuc counter = qHTS profiling assay for firefly luciferase inhibitor/activator using purifed enzyme and Km concentrations of substrates (counterscreen for miR-21 project); Luciferin 4-monooxygenase (Photinus pyralis), P08659; 6.9% of 360,000 active; AID 588342, 2011; Potency, µM (series often up to 57.5 µM), for inactives: at the top dose activity change, negative = inhibition, most hits filed as inhibitors; purified FLuc, Km substrates, luminescence inhibition;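 also: plate controls were vehicle for no effect and reference inhibitor for full effect; nearly all actives have a fitted effect of over 55% in size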
Target sequence (P08659 whole entry, looked up): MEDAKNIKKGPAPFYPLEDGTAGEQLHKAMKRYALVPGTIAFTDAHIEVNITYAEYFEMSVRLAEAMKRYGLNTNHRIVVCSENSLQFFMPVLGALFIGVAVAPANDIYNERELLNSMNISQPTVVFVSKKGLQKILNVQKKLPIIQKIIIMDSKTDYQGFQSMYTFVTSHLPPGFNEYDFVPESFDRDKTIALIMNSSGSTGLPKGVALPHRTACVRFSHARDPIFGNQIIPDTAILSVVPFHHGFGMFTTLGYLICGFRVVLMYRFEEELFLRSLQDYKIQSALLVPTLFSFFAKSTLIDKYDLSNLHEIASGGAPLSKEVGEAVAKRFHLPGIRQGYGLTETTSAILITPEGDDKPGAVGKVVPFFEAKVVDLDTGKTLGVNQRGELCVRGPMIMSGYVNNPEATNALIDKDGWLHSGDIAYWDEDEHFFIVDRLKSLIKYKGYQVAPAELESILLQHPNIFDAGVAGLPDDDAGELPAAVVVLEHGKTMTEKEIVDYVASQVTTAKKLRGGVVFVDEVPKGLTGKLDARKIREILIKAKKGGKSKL
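Purified P. pyralis luciferase (10nM final) with 10uM D-luciferin and 10uM ATP (Km levels) in 50mM Tris acetate pH 7.5, 10mM Mg acetate, 0.01% Tween-20, 0.05% BSA; qHTS 6-point titration, ~60 µM downward; luminescence read.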
NPC1 prom act = qHTS Assay for NPC1 Promoter Activators; Huh7 NPC1 promoter luciferase reporter, 24 h; Potency, µM (series often up to 9.22 µM), for the others: at the top dose activation, most hits filed as activators; 2.4% of 320,000 active; AID 485313, 2010; also: % of control where 0% means no effect; nearly all actives have a fitted effect of over 60% in size
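Stably transfected Huh7 (NPC1 promoter→luciferase), 1500 cells/well in Opti-MEM + 10% FBS, 2 h settle, then compound 24 h at 37 °C. Luminescence after 10 min with Amplite reagent.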
SMN2 splice up = qHTS Assay for Enhancers of SMN2 Splice Variant Expression; HEK293 SMN2-luciferase splicing reporter, luminescence, 30-36 h; Potency, µM (doses to about 46.1 µM), for the others: at the top dose activity change, positive = activation, most hits filed as activators; 2.8% of 210,000 active; AID 1458, 2008; also: % of control where 0% means no effect; nearly all actives have a fitted effect of over 55% in size
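qHTS luciferase splicing reporter: luminescence rises when SMN2 exon 7 is included in transfected HEK293 cells. Compound exposure lasted 30-36 h at 37C, with 4.5 mM final sodium butyrate as control, followed by a ONE-Glo read.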
Rab9 prom act = qHTS Assay for Rab9 Promoter Activators; Huh7 Rab9 promoter-luciferase reporter, luminescence, 24 h; Potency, µM (top dose mostly 9.22 µM), for the others: top-dose activation, negative = inhibition, most hits filed as activators; 2.8% of 320,000 active; AID 485297, 2010; also: % of control where 0% means no effect; nearly all actives have a fitted effect of over 60% in size
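Huh7 reporter line, Rab9 promoter upstream of luciferase. Compound exposure 24 h at 37 °C in reduced-serum medium with 10% FBS. Read-out: luminescence.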
Numbers without * were called inactive. Calls follow the shape of the dose curve; as a rule, active = well fitted curve in the direction sought with a large enough effect; inconclusive = small, poorly fitted or top-dose-only effect, or another doubt; inactive = no such curve, though single readings can be large; an effect the other way counts as inactive or inconclusive. Potency is read from the fitted curve at half-maximal effect.

What do the screens show for `CCOC(=O)c1c(C)oc2c1C(=O)c1ccccc1C2=O`?
ELG1 repair inh: 7.3µM*; ELG1 genotoxic: -13.2%; FLuc counter: -8.0%; NPC1 prom act: -1.7%; SMN2 splice up: -69.1%; Rab9 prom act: -13.5%

How did Cc1ccc(Cn2cccc(-c3nc4ccccc4s3)c2=O)cc1 do in these assays?
ELG1 repair inh: inconclusive; ELG1 genotoxic: 6.3%; FLuc counter: 2.13µM*; NPC1 prom act: 2.82µM*; SMN2 splice up: 7.08µM*; Rab9 prom act: 2.24µM*

What do the screens show for `S=C(Nc1ccccc1)Nc1ccc(Cl)cc1Cl`?
ELG1 repair inh: 7.9%; ELG1 genotoxic: 20.6µM*; FLuc counter: 26.9µM*; NPC1 prom act: 3.16µM*; SMN2 splice up: 25.6%; Rab9 prom act: inconclusive

Results for O=C(NCc1ccccn1)C(=O)NN=C1CCCCCCC1 ?
ELG1 repair inh: 6.6%; ELG1 genotoxic: 2.5%; FLuc counter: -5.8%; NPC1 prom act: 0.8%; SMN2 splice up: -28.7%; Rab9 prom act: 15.2%

What do the screens show for `C=CCn1c(SCC(=O)Nc2cc(C)on2)nc2sc3c(c2c1=O)CCCC3`?
ELG1 repair inh: -1.5%; ELG1 genotoxic: -0.6%; FLuc counter: -0.8%; NPC1 prom act: -1.3%; SMN2 splice up: 12.6µM*; Rab9 prom act: -1.1%

Results for Cc1ccc2c(c1)nnn2C1CCN(S(=O)(=O)c2ccc(C(=O)N3CC(C)CC(C)C3)cc2)CC1 (stereo not drawn) ?
ELG1 repair inh: 20.6µM*; ELG1 genotoxic: 0.3%; FLuc counter: 5.6%; NPC1 prom act: -6.0%; Rab9 prom act: -8.1%

What do the screens show for `CSc1ccccc1C(=O)N1CCN(c2cccc(Cl)c2)CC1`?
ELG1 repair inh: 20.6µM*; ELG1 genotoxic: -10.8%; FLuc counter: 0.9%; NPC1 prom act: -29.4%; SMN2 splice up: -26.5%; Rab9 prom act: -23.9%

What do the screens show for `Cc1ccccc1C(=O)N1CCc2cc(-c3nc(NC(=O)Cc4ccc5c(c4)OCO5)sc3C)ccc21`?
ELG1 repair inh: inconclusive; ELG1 genotoxic: -0.4%; FLuc counter: 1.7%; NPC1 prom act: -23.2%; SMN2 splice up: -64.4%; Rab9 prom act: -19.9%

How did Cc1cccc(-n2ncc3c(N4CCCC4)ncnc32)c1 do in these assays?
ELG1 repair inh: inconclusive; ELG1 genotoxic: inconclusive; FLuc counter: 0.953µM*; NPC1 prom act: 0.501µM*; SMN2 splice up: 1.58µM*; Rab9 prom act: 0.631µM*

How did CC(C)(C)NC(=O)COc1ccc(-c2ccccc2)cc1 do in these assays?
ELG1 repair inh: inconclusive; ELG1 genotoxic: inconclusive; FLuc counter: 19µM*; NPC1 prom act: inconclusive; SMN2 splice up: 11.9%; Rab9 prom act: 23.0%

What do the screens show for `CCCCNc1nc(C)nc2c1nc(-c1ccccc1)n2C1CCN(Cc2ccccc2)C1` (stereo not drawn)?
SMN2 splice up: -10.8%

What do the screens show for `COc1ccc(OC)c(CC(=O)Nc2ccc3c(c2)CCC3)c1`?
ELG1 repair inh: -19.9%; ELG1 genotoxic: 0.3%; FLuc counter: -10.8%; NPC1 prom act: -1.4%; Rab9 prom act: -0.7%

How did CC(Sc1nnc(-c2ccccc2Br)o1)C(=O)N1CCOCC1 (stereo not drawn) do in these assays?
ELG1 repair inh: 6.3%; ELG1 genotoxic: 7.3%; FLuc counter: -13.4%; NPC1 prom act: 3.8%; Rab9 prom act: 8.9%

How did Cc1cccc(NC(=O)C(=O)NCCc2csc(-c3ccc(F)cc3)n2)c1C do in these assays?
FLuc counter: -2.0%
